Experimental findings from PubChem BioAssay (EPA / NIEHS) are described below.

Activity calls are given as the source filed them. The calls were made as follows: active = hit-call score of the fitted dose curve at least 0.9, where 1 is the maximum; inactive = score below 0.9.

Read-out in the assay: Interleukin-1 alpha (IL1a), IL1A (gene 3552)
Nature of the assay: BSK_BE3C_IL1a: BioMAP Diversity Plus: BE3C Assay for Interleukin-1 alpha (IL1a) Biomarker Activity (AID 2283016). As to conditions: primary human bronchial epithelial cells; actives raise or lower the signal. The protocol:
BSK_BE3C is a cell-based, multiplexed-readout assay that uses bronchial epithelial cell, a human lung primary cell, with measurements taken at 24 hours after chemical dosing in a 96-well plate.BSK_BE3C_IL1a is an assay component measured in the BSK_BE3C assay. It measures IL-1a antibody related to regulation of gene expression using ELISA technology.Data from the assay component BSK_BE3C_IL1a was analyzed into 1 assay endpoint. This assay endpoint, BSK_BE3C_IL1a, was analyzed with bidirectional fitting relative to DMSO as the negative control and baseline of activity. Using a type of binding reporter, gain or loss-of-signal activity can be used to understand changes in the signaling as they relate to the gene IL1A. Furthermore, this assay endpoint can be referred to as a primary readout, because this assay has produced multiple assay endpoints where this one serves a signaling function. To generalize the intended target to other relatable targets, this assay endpoint is annotated to the cytokine intended target family, where the subfamily is interleukins.
The levels of cell surface (or secreted, indicated by the prefix "s") biomarker endpoints were measured by ELISA. Overt cytotoxicity to cells in confluent adherent cultures (all systems other than the BT system) was assessed by measuring total protein levels using sulforhodamine B (SRB) staining in parallel cultures at the time of biomarker measurements, indicated as SRB endpoints. For proliferation assays for adherent cell types, individual cell types are cultured at sub-confluence and relative cell numbers quantified by SRB staining at time points optimized for each system (48 h: 3C and CASM3C systems; 72 h: BT and HDF3CGF systems; 96 h: SAg system). SRB was performed by staining cells with 0.1% SRB after fixation with 10% TCA and reading wells at 560 nm.Viability and proliferation of PBMC (T cells) was quantified by Alamar Blue reduction for the SAg and BT systems. For PBMC viability (referred to as PBMC Cytotoxicity within the assay endpoint names), cells were plated (75,000/well in a 96-well plate) and then chemical samples added for 1 h before addition of activators, SEB and TSST-1 (20 ng/mL final concentration each). Cells were incubated for 90 h. Then, Alamar Blue (20 uL/well) (Invitrogen, Cat DAL1100) was added for 6 h, and the plates were read with a fluorescence microplate reader at 546/580 nm (excitation/emission). For PBMC proliferation, cells were plated and activated as above but incubated for only 16 h prior to addition of Alamar Blue. Plates were read after 6 h.
In the case of `CS(=O)(=O)c1ccc(C(=O)C2C(=O)CCCC2=O)c([N+](=O)[O-])c1`, the outcome was inactive.

For `CC1(C)CCC(=Cc2ccc(Cl)cc2)C1(O)Cn1cncn1` (stereo not given), the result was inactive.

Turning to `COC(=O)NC(=S)Nc1ccccc1NC(=S)NC(=O)OC`, the result was inactive.

`COC(=O)c1c(C(F)F)nc(C(F)(F)F)c(C2=NCCS2)c1CC(C)C`: the result was inactive.

Take `COCC(=O)N(c1c(C)cccc1C)C(C)C(=O)OC` (stereo not given): the outcome was inactive.

For `CNC(=O)N(C)c1nnc(C(C)(C)C)s1`, the result was inactive.

In the case of `CCN(CC)c1nc(C)cc(OP(=S)(OC)OC)n1`, the outcome was inactive.

For `CC(C)N1C(=O)N(c2ccccc2)CSC1=NC(C)(C)C`, the result was inactive.

For the compound `COP(=O)(OC)O/C(C)=C/C(=O)N(C)C`, the result was inactive.

Consider `O=c1n(Cl)c(=O)n(Cl)c(=O)n1Cl`, for which the result was inactive.

On to `CC(C)N1C(=O)c2ccccc2NS1(=O)=O`, for which the result was inactive.

`CC(C)Nc1nc(Cl)nc(NC(C)C)n1`: the result was inactive.

`O=C(Nc1ccccc1-c1ccc(Cl)cc1)c1cccnc1Cl`: the outcome was inactive.

Regarding `CN=C=S`, the outcome was inactive.

In the case of `CN/C(=N\[N+](=O)[O-])NCc1cnc(Cl)s1`, the result was inactive.

Take `CCCCC(C#N)(Cn1cncn1)c1ccc(Cl)cc1` (stereo not given): the result was inactive.

As to `COc1cc(Cl)c(OC)cc1Cl`, the result was inactive.

Take `CCOP(=O)(OCC)Oc1nc(Cl)c(Cl)cc1Cl`: the result was inactive.

With `Cn1c(-c2ccccc2)cc(-c2ccccc2)[n+]1C`, the result was inactive.

Regarding `Cc1c(COC(=O)[C@@H]2[C@H](/C=C(\Cl)C(F)(F)F)C2(C)C)cccc1-c1ccccc1`, the outcome was inactive.

On to `CCNC(=O)NC(=O)C(C#N)=NOC`, for which the result was inactive.

For the compound `COc1cc(OC)nc(NC(=O)NS(=O)(=O)c2ncccc2OCC(F)(F)F)n1`, the outcome was inactive.

As for `Clc1nc(Cl)nc(Nc2ccccc2Cl)n1`, the outcome was inactive.

For the compound `C=CCOC(=O)C(C)(C)OC(=O)c1cc(-n2c(=O)cc(C(F)(F)F)n(C)c2=O)ccc1Cl`, the outcome was inactive.

With `CCCCOCN(C(=O)CCl)c1c(CC)cccc1CC`, the AC50 (as a rule, the midpoint of the concentration-response curve, whichever way the signal moves) is 36.5 µM (active).

For the compound `CCOc1nc(F)cc2nc(S(=O)(=O)Nc3c(Cl)cccc3Cl)nn12`, the outcome was inactive.

As to `Cc1cc(C)nc(Nc2ccccc2)n1`, the outcome was inactive.

On to `O=C1C2CC=CCC2C(=O)N1SC(Cl)(Cl)Cl` (stereo not given), for which the AC50 is 11.2 µM (active).

Turning to `CC1(C)C(C=C(Cl)Cl)C1C(=O)OC(C#N)c1cccc(Oc2ccccc2)c1` (stereo not given), the result was inactive.

`CC(C)C1(C)N=C(c2ncccc2C(=O)O)NC1=O` (stereo not given): the result was inactive.

Take `COCc1cnc(C2=NC(C)(C(C)C)C(=O)N2)c(C(=O)O)c1` (stereo not given): the result was inactive.

Consider `COC(=O)NS(=O)(=O)c1ccc(N)cc1`, for which the outcome was inactive.

As for `CCC(C)n1c(=O)[nH]c(C)c(Br)c1=O` (stereo not given), the outcome was inactive.

Regarding `CC(C)NC(=O)N1CC(=O)N(c2cc(Cl)cc(Cl)c2)C1=O`, the outcome was inactive.

Take `Cc1ccc(N=CN(C)C=Nc2ccc(C)cc2C)c(C)c1`: the AC50 was 35.1 µM (active).

Regarding `Clc1cccc(C(Cl)(Cl)Cl)n1`, the result was inactive.

As for `COC(=O)N(C(=O)N1CO[C@@]2(C(=O)OC)Cc3cc(Cl)ccc3C2=N1)c1ccc(OC(F)(F)F)cc1`, the outcome was inactive.

`O=C(O)c1c(Cl)ccc2cc(Cl)cnc12`: the outcome was inactive.

For `COP(=S)(OC)SCn1nnc2ccccc2c1=O`, the outcome was inactive.

Take `Nc1cnn(-c2ccccc2)c(=O)c1Cl`: the result was inactive.
